In this experiment the test system is Vero E6 infected with SARS-CoV-2. Nature of the experiment: inhibition of SARS-CoV-2 cytopathic effect; higher = more antiviral protection, active = above 15. Conditions: 10000 nM; 48 h. In general terms: Cytopathic effects are the visible damage that an infection or toxin causes in cultured cells.
For the compound `Nc1ccc(S(=O)(=O)Nc2ccccn2)cc1` [sulfapyridine], the “inhibition of SARS-CoV-2 cytopathic effect” value (from here on “inhibition”) is -4.35% (inactive). As to `C[C@H](Cc1ccc(OCC(=O)O)cc1)NC[C@H](O)c1cccc(Cl)c1`, the “inhibition” value is 0.72% (inactive).

`c1ccc(CNCc2ccc(CN3CCCNCCNCCCNCC3)cc2)nc1`: the “inhibition” value is 2.99% (inactive).

Turning to `NC1=N[C@@](c2cccc(-c3cncnc3)c2)(c2ccnc(C(F)F)c2)c2cccc(F)c21`, the “inhibition” value is -2.76% (inactive). In the case of `CN(CCOP(=O)(O)O)C(=N)N` [creatinol-phosphate] it was -1.58% (inactive). As for `CCOc1ccc(-c2nc(-c3cccc4c3CCC4NCCO)no2)cc1OCC` (stereo not drawn), the “inhibition” value was 5.33% (inactive).

`O=C(Oc1ccc(Br)cc1)N1CCN2CCC1CC2`: the “inhibition” value is 0.59% (inactive). As for `CC[C@H](C)n1cc(C)c2c(C(=O)NCc3c(C)cc(C)[nH]c3=O)cc(-c3ccc(N4CCNCC4)nc3)cc21`, the “inhibition” value was -4.63% (inactive).

`CCCCCCCN(CC)CCC[C@@H](O)c1ccc(NS(C)(=O)=O)cc1` (racemic) [ibutilide]: the “inhibition” value is -2.22% (inactive). For the compound `Cc1ccc(Cl)c(Nc2ccccc2C(=O)O)c1Cl` [meclofenamic-acid], the “inhibition” value was -1.58% (inactive). The value for `COC(F)(F)C(Cl)Cl` [methoxyflurane] was -1.64% (inactive); that for `O=P(O)(O)CN(CCN(CP(=O)(O)O)CP(=O)(O)O)CP(=O)(O)O` was -1.39% (inactive). In the case of `O=C(NCCCNc1nc(Nc2cccc(NC(=O)N3CCCC3)c2)ncc1I)c1cccs1` it was -23.3% (inactive); in that of `C=C1CC[C@H](O)C/C1=C/C=C1\CCC[C@]2(C)[C@@H]([C@H](C)CCCC(C)(C)O)CC[C@@H]12` [calcifediol], 0.11% (inactive); in that of `C#Cc1cccc(Nc2ncnc3cc(OCCOC)c(OCCO)cc23)c1`, -8.66% (inactive). In the case of `O=C(O)c1ccc2c(c1)nc(Nc1cccc(Cl)c1)c1ccncc12` it was -1.33% (inactive). Take `CCCCCCCCCCCCCCCC(=O)OC(CC(=O)[O-])C[N+](C)(C)C` (stereo not drawn) [palmitoylcarnitine]: the “inhibition” value is -9.18% (inactive). The value for `CNc1ncc2cc(-c3cc(NC(=O)NCCC(C)(C)C)c(F)cc3C)c(C)nc2n1` was -8.15% (inactive); that for `Cc1ccc(OCCSc2ncccn2)c(Br)c1` was -1.49% (inactive). The value for `NC(=O)c1ccc[n+]([C@@H]2O[C@H](COP(=O)([O-])OP(=O)(O)OC[C@H]3O[C@@H](n4cnc5c(N)ncnc54)[C@H](O)[C@@H]3O)[C@@H](O)[C@H]2O)c1` [nadide] was -0.54% (inactive); that for `CCN1CCN(C(=O)Cc2ccc(Nc3ncc(F)c(Nc4ccc(C(=O)Nc5ccccc5Cl)cc4)n3)cc2)CC1` [aurora-a-inhibitor-i] was 4.49% (inactive); that for `N[C@@H](CS)C(=O)O` [L-cysteine] was -5.76% (inactive). For `COc1cc(Br)c(Nc2nc(-c3c(C)nc4ncccn34)cs2)c(Br)c1`, the “inhibition” value is 10.6% (inactive). As to `Cc1nc(Nc2ncc(C(=O)Nc3c(C)cccc3Cl)s2)cc(N2CCN(CCO)CC2)n1` [dasatinib], the “inhibition” value was -11.6% (inactive). In the case of `Cc1cc(O)c2c(c1)C(=O)c1cccc(O)c1C2=O` [chrysophanic-acid] it was 5.09% (inactive). With `CC(=O)NC[C@H]1CN(c2ccc(N3CCOCC3)c(F)c2)C(=O)O1` [linezolid], the “inhibition” value is 3.13% (inactive). In the case of `c1coc(-c2nnc3sc(C4CCCCC4)nn23)c1` [cardionogen-1] it was -1.68% (inactive). In the case of `O=C1NC(=O)c2c1c1c3ccccc3n3c1c1c2c2ccccc2n1C1CCC3O1` it was 8.57% (inactive).

(Values after the supplement of paper PMC13380429.)
